Where “and” joins values, the source holds several entries; their conditions need not be identical. Identical values can stand only once. Inconclusive results are not listed. A call without a number means that no potency is given here. A number with no mark means an inactive call. Calls of active or inactive are those of the source. Unless noted, calls follow the shape of the dose curve; as a rule, active = well fitted curve in the direction sought with a large enough effect; inconclusive = small, poorly fitted or top-dose-only effect, or another doubt; inactive = no such curve, though single readings can be large; an effect the other way counts as inactive or inconclusive.
Columns and labels:
[1] = Primary qHTS for inhibitors of nuclear receptor binding SET domain protein 2 (NSD2) in an isogenic RCH-ACV NSD2 p.E1099K mutant (9B) (AID 1645876); also: nearly all actives have a fitted effect of over 70% in size; also: potency is read from the fitted curve at half-maximal effect
[2] = target: Calcium and integrin-binding protein 1 (Homo sapiens) (UniProt Q99828); experiment: Primary qHTS for Identification of Calcium Integrin Binding Protein 1 (CIB1) Competitor (AID 1508620);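 also: GST tagged CIB1 binding a fluorescein labelled alphaIIb integrin peptide tracer; top concentration of the series differs between compounds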
Sequence of Calcium and integrin-binding protein 1 (Homo sapiens) (Q99828 whole entry, looked up): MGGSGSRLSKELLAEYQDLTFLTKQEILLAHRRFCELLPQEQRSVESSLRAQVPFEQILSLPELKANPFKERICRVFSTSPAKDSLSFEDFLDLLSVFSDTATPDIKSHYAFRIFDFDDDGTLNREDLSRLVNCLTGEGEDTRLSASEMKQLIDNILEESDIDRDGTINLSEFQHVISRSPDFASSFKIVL
Procedure, shortened: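 CIB1-GST (1 uM final) and compound incubated 15 min at room temperature before adding FITC-alphaIIb peptide tracer (100 nM final). Competition for binding read by fluorescence polarization (ex 480, em 540) after another 15 min at room temperature.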

[3] = Primary qHTS for small molecule stabilizers of the endoplasmic reticulum resident proteome: Secreted ER Calcium Modulated Protein (SERCaMP) assay (AID 1508630)
Procedure, shortened: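 GLuc-SERCaMP-expressing SH-SY5Y cells, pretreated 16 h with compound, are challenged with thapsigargin to empty ER calcium stores; after 4 h, coelenterazine is added directly to the medium and luminescence is imaged.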

[4] = target: Cytochrome P450 2D6 (Homo sapiens) (UniProt P10635); experiment: Cytochrome P450 family 2 subfamily D member 6 (CYP2D6) small molecule antagonists: luciferase biochemical (cell-free) qHTS assay (AID 1645840; active = well fitted curve in the direction sought with a large enough effect in the repeat runs; an effect the other way counts as inactive or inconclusive; also: nearly all actives have a fitted effect of over 55% in size; also: potency is read from the fitted curve at half-maximal effect; as to activity change, negative = inhibition: series mostly up to about 57 µM)
Sequence of Cytochrome P450 2D6 (Homo sapiens) (P10635 whole entry, looked up): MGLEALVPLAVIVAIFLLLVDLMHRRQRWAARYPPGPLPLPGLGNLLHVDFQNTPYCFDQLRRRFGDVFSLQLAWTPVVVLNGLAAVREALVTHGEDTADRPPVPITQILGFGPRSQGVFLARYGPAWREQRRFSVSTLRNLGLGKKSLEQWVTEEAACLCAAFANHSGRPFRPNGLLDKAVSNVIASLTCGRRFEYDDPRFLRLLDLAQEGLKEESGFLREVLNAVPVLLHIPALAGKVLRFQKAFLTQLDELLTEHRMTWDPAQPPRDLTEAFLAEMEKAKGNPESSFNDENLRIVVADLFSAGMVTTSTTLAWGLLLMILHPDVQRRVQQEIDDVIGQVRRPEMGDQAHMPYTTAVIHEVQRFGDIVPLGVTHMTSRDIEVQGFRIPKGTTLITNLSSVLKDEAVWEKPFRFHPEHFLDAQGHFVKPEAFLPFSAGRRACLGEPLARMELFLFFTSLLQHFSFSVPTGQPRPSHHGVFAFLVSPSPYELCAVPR
Procedure, shortened: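 P450-Glo luminescent screen: recombinant CYP2D6 enzyme–proluciferin substrate mix preincubated with compound 10 min at room temperature, then NADPH regeneration added for 1 h at room temperature. Detection reagent added for 20 min; luciferin light read as relative luminescence units.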

Papain (Carica papaya) = Papain (Carica papaya) (UniProt P00784); experiment: Primary qHTS assay for inhibitors of the protease papain (AID 1645873);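 also: papain turnover of Z-FR-AMC read as the AMC fluorescence gain over 10 min; series mostly up to about 50 µM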
Sequence of Papain (Carica papaya) (P00784 whole entry, looked up): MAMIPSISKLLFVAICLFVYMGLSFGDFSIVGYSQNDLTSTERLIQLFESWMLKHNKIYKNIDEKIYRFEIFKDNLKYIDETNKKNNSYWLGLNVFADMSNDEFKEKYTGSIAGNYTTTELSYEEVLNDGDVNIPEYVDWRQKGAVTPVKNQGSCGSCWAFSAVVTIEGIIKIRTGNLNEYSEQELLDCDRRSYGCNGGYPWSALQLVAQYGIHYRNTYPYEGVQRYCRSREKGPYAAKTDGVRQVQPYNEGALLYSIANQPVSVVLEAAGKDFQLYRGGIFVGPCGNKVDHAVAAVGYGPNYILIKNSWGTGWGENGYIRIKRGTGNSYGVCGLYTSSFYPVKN

[5] = Counterscreen qHTS for small molecule stabilizers of the endoplasmic reticulum resident proteome: GLuc-NoTag assay (AID 1508627);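 also: SH-SY5Y cells given compound then 100 nM thapsigargin to empty ER calcium; series mostly up to about 76 µM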
Procedure, shortened: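 Luminescence of Gaussia luciferase secreted into the medium (coelenterazine, 0.07x final, unlysed cells) was the read-out. Human SH-SY5Y neuroblastoma cells constitutively secreting untagged GLuc received compound for 19 h, then 100 nM thapsigargin for 4 h.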

[6] = Confirmatory qHTS for small molecule stabilizers of the endoplasmic reticulum resident proteome: Secreted ER Calcium Modulated Protein (SERCaMP) assay (AID 1508628); also: nearly all actives have a fitted effect of over 40% in size; also: potency is read from the fitted curve at half-maximal effect
Procedure, shortened: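 We seeded SH-SY5Y-GLuc-SERCaMP cells, added compounds (three concentrations in the primary run, eleven up to 76.6 uM in confirmation), incubated 16 h, depleted ER calcium with thapsigargin, and read luciferase 4 h later.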

[7] = Cell Viability qHTS for small molecule stabilizers of the endoplasmic reticulum resident proteome (AID 1508629); conditions: cell viability counter-screen, 100 nM thapsigargin for final 4 h;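 also: human SH-SY5Y neuroblastoma cells carrying the GLuc-SERCaMP reporter; compound exposure about 46 h in total before the viability read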

Q: With `CCC(C)(OC(C)=O)C(=O)O[C@H]1[C@H](OC(C)=O)C[C@@H]2[C@@](C)([C@@H]3C[C@H]4C=CO[C@H]4O3)[C@H](C)C[C@H](OC(C)=O)[C@@]2(COC(C)=O)[C@@]12CO2` (stereo partly drawn) as the compound, how does the Potency [1] read?
A: Its Potency is “inactive”.

Q: With `C=CC(C)(C)c1[nH]c2cccc3c2c1C[C@@H]1[C@@H]3[C@@H](OC(C)=O)[C@H](C)CN1C` as the compound, how does the Potency [2] read?
A: Its Potency is “inactive”.

Q: What about the Potency [1] of the same compound?
A: Its Potency is “inactive”.

Q: Which results are given for `CCN1C[C@]2(COC(=O)c3ccccc3N3C(=O)C[C@H](C)C3=O)CC[C@H](OC)[C@@]34[C@@H]5C[C@H]6[C@H](OC)[C@@H]5[C@](O)(C[C@@H]6OC)[C@](O)([C@@H](OC)[C@H]23)[C@@H]14`?
A: Potency [2]: inactive; Potency [1]: inactive

Q: With `COc1ccc2c(c1)/C(=C/c1cnc[nH]1)C(=O)N2` as the compound, how does the outcome [3] read?
A: The outcome was “inactive”.

Q: And the Potency [1]?
A: Its Potency is 13 µM (active).

Q: Which results are given for `N#C[C@@H](O[C@@H]1O[C@H](CO[C@@H]2O[C@H](CO)[C@@H](O)[C@H](O)[C@H]2O)[C@@H](O)[C@H](O)[C@H]1O)c1ccccc1`?
A: Potency [2]: inactive; Potency [1]: inactive

Q: For `CCNC(C)Cc1cccc(C(F)(F)F)c1` (stereo not drawn), which Potency [4] is on record?
A: The Potency was 3.79 µM (active).

Q: Which outcome [3] does the source give for `Cc1cccc(C(C)c2cnc[nH]2)c1C` (stereo not drawn) here?
A: Its outcome is “inactive”.

Q: Which results are given for `CC(C)C1(OO)C=C2C(=O)CC3C(C)(C(=O)O)CCCC3(C)C2CC1` (stereo not drawn)?
A: Potency [2]: inactive; Potency [1]: inactive

Q: With `CCN1C[C@]2(COC)[C@H](O)C[C@H](OC)[C@]34[C@@H]5C[C@]6(O)[C@H](OC(=O)c7ccccc7)[C@@H]5[C@@](O)([C@H]([C@H](OC)[C@H]23)[C@@H]14)[C@@H](O)[C@@H]6OC` as the compound, how does the Potency [2] read?
A: Its Potency is “inactive”.

Q: What about the Potency [1] of the same compound?
A: Its Potency is “inactive”.

Q: Which Potency [2] does the source give for `Oc1ccc2c3c1O[C@H]1[C@H](N(CCCl)CCCl)CC[C@@]4(O)[C@@H](C2)N(CC2CC2)CC[C@]314` here?
A: Its Potency is “inactive”.

Q: What about the activity change, negative = viability loss [1] of the same compound?
A: The activity change, negative = viability loss was -5.8% [at 9.23 µM].

Q: What does the source list for `Ic1ccccc1CNC1C2CCN(CC2)C1C(c1ccccc1)c1ccccc1` (stereo not drawn)?
A: outcome [3]: inactive; Potency (Papain (Carica papaya)): inactive

Q: Which outcome [3] does the source give for `C=CCN1CC[C@]23c4c5ccc(O)c4O[C@@H]2/C(=N/N=C2\CC[C@@]4(O)C6Cc7ccc(O)c8c7[C@@]4(CCN6CC=C)[C@@H]2O8)CC[C@@]3(O)C1C5` here?
A: Its outcome is “inactive”.

Q: Which results are given for `CC(C)[C@@]1(NC(=O)[C@@H]2C[C@@H]3c4cccc5[nH]cc(c45)C[C@H]3N(C)C2)O[C@@]2(O)[C@@H]3CCCN3C(=O)[C@H](Cc3ccccc3)N2C1=O`?
A: outcome [5]: inactive; Potency [6]: 25.1 µM (active)

Q: Which Potency [4] does the source give for `O=C(NC(=O)c1c(F)cccc1F)Nc1ccc(Cl)c(Oc2ncc(C(F)(F)F)cc2Cl)c1` here?
A: Its Potency is 1.51 µM (active).

Q: Which results are given for `O=C(O)c1ccnc2cc(C(OCCN3CCCCC3)c3ccccc3Cl)[nH]c12` (stereo not drawn)?
A: Potency [2]: inactive; Potency [1]: inactive

Q: Which outcome [3] does the source give for `CN(N=O)c1cc(O)ccc1O` here?
A: The outcome was “inactive”.

Q: And the Potency (Papain (Carica papaya))?
A: Its Potency is “inactive”.

Q: With `O=C(N1CCOCC1)N1CCN(c2ccc(Cl)cc2)CC1` as the compound, how does the Potency [2] read?
A: The Potency was “inactive”.

Q: What about the Potency [1] of the same compound?
A: The Potency was “inactive”.

Q: For `CCN1CC2(COC)C3[C@@H](OC)C4C1C3(C1C[C@]3(O)[C@H](OC(=O)c5ccccc5)C1[C@]4(OC(C)=O)[C@@H](O)[C@@H]3OC)[C@H](OC)C[C@H]2O` (stereo partly drawn), which Potency [2] is on record?
A: The Potency was “inactive”.

Q: And the Potency [1]?
A: Its Potency is “inactive”.

Q: Which results are given for `CC(=O)OC1CC(O)C(C)(C)C2CC(OC(C)=O)C3(C)C(CCC4(C)C(c5ccoc5)C(=O)C5OC543)C12C` (stereo not drawn)?
A: Potency [2]: inactive; Potency [1]: inactive

Q: For `C[C@@H]1C(=O)O[C@H]2[C@H](O)[C@@]34[C@@H]5OC(=O)[C@@]3(O[C@@H]3OC(=O)[C@@H](O)[C@@]34[C@H](C(C)(C)C)[C@H]5O)[C@@]12O`, which Potency [2] is on record?
A: Its Potency is “inactive”.

Q: What about the Potency [1] of the same compound?
A: Its Potency is “inactive”.

Q: With `CCCCCCCCOC(=O)c1ccccc1C(=O)OCCCCCCCC` as the compound, how does the Potency [4] read?
A: Its Potency is “inactive”.

Q: Which results are given for `C=CC(C)(O)CC/C=C(\C)C(=O)O[C@H]1[C@H](O)[C@@H](CO)O[C@@H](OC(=O)[C@]23CCC(C)(C)CC2C2=CCC4[C@@]5(C)CC[C@H](O[C@@H]6O[C@H](CO[C@@H]7OC[C@H](O)[C@H](O)[C@H]7O[C@@H]7OC[C@@H](O)[C@H](O)[C@H]7O)[C@@H](O)[C@H](O)[C@H]6O)C(C)(C)C5CC[C@@]4(C)[C@]2(C)CC3)[C@@H]1OC1OC(C)C(O[C@@H]2OC[C@@H](O)[C@H](O[C@@H]3OC[C@@H](O)[C@H](O)[C@H]3O)[C@H]2O)C(O)C1O` (stereo partly drawn)?
A: activity change, negative = inhibition [2]: -11.1% [at 12.4 µM]; activity change, negative = viability loss [1]: -17.9% [at 9.23 µM]

Q: For `COc1ccc2c(c1)[C@@]13CCCC[C@H]1[C@@H](C2)NCC3`, which Potency [6] is on record?
A: The Potency was “inactive”.

Q: Which Potency [4] does the source give for `C#CC(C)(O)CC` (stereo not drawn) here?
A: Its Potency is “inactive”.

Q: For `O[C@H]1[C@H]2[C@H](O)CCCN2C[C@H]1O`, which outcome [5] is on record?
A: The outcome was “inactive”.

Q: What about the max response [7] of the same compound?
A: The max response was 13.7% and 34.4%.

Q: With `C=CCN(C1=NCCN1)c1c(Cl)cccc1Cl` as the compound, how does the outcome [3] read?
A: The outcome was “inactive”.

Reference: PubChem BioAssay (NCATS)
